The campaign covered roughly 420,000 compounds. About 50,000 (12%) were called active. A call without a number means that no potency is given here. About 26% were inconclusive and are not listed. The call rests on the fitted dose curve; in most records, active means well fitted inhibition curve with a large enough effect; inconclusive means small, poorly fitted or top-dose-only effect; inactive means flat fitted curve, though single readings scatter. Many of the other results were omitted from the sample, so actives are more common in it than they were.
Potency means the concentration at half of the fitted maximal effect.

This assay in a line: qHTS for Inhibitors of human tyrosyl-DNA phosphodiesterase 1 (TDP1): qHTS in cells in presence of CPT. Further: nearly all actives have a fitted effect of over 55% in size. The note with it: chicken DT40 Tdp1-/-;hTDP1 cells + 20 nM CPT, ATP luminescence, 48 h; series mostly up to 46.2 µM. Summed up: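 Chicken DT40 Tdp1-/- cells complemented with human TDP1, 400 cells/well, exposed to compounds plus 20 nM camptothecin for at least 48 h at 37 C; viability read as ATP content by CellTiter-Glo luminescence.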
(qHTS replaces the single test concentration by a dilution series.)
In the case of `CC(=O)c1c(C)oc2ccc(NS(=O)(=O)c3ccccc3)cc12`, the Potency entry is “inactive”. In the case of `CC(=O)N1CCN(CC(c2ccccc2)c2ccccc2)CC1`, the Potency entry was “inactive”. With `COC(=O)c1c(NC(=O)CCCC(=O)O)sc2c1CCCCC2`, the Potency entry was “inactive”. To `CCOc1ccc(NC(=O)CN(C)C(=O)Cc2sc(C)nc2-c2ccc(F)cc2)cc1OCC` belongs “inactive”; to `CC(=O)N1CC(C)c2scc(C)[n+]2-c2ccccc21` (stereo not given), “inactive”. The result for `Cc1cccc(-n2c(C)cc(/C=N\NC(=O)c3cccs3)c2C)c1` reads 18.4 µM (active); that for `Cc1ccccc1CCNC(=O)C1CCC(=O)N(Cc2ccc(Cl)cc2)C1` (stereo not given), “inactive”.

Turning to `CC1CN(Cc2nc3c(c(=O)n(C)c(=O)n3C)n2Cc2cccc(Cl)c2)CC(C)O1` (stereo not given), the Potency result was “inactive”. Take `CCc1ccccc1OCC(=O)Nc1ccc(C)c(S(=O)(=O)N2CCCCCC2)c1`: the Potency was 14.6 µM (active).

Consider `COc1nc(N(C)C)nc(N2CC(=O)N(CCNS(=O)(=O)c3ccc(C)cc3)C2=N)n1`, for which the Potency entry is “inactive”. To `S=C(NCCC1=CCCCC1)Nc1ccccc1` belongs 16.4 µM (active); to `O=C(CSc1ncn[nH]1)Nc1ccc(Br)cc1Br`, “inactive”; to `CCN(CC)Cc1c(C(=O)N/N=C/c2cccc(OCc3ccc(F)cc3)c2)nnn1-c1nonc1N`, “inactive”. Consider `COc1ccc(N2C(=O)CC(SC(C)C)C2=O)cc1` (stereo not given), for which the Potency result was “inactive”. The result for `COc1ccc(CNC(=O)[C@@H]2CC=C[C@@H]3CCN(C4CC4)C(=O)[C@@H]32)cc1` reads “inactive”; that for `CC1CC(C)(C)CC2(C1)NC(=O)N(CC(=O)Nc1nccs1)C2=O` (stereo not given), “inactive”.

Turning to `COc1cc(/C=C2\SC(=O)NC2=O)ccc1OCc1ccc(Cl)nc1`, the Potency result was “inactive”.

In the case of `CCN(C(=O)Cn1cnc2sc(C)c(S(=O)(=O)N3CCN(c4ncccn4)CC3)c2c1=O)c1ccccc1F`, the Potency entry is “inactive”.

Regarding `CC(=O)N1CCN(C(=O)Nc2cccc(C(F)(F)F)c2)CC1`, the Potency entry is “inactive”. The result for `Cc1cccc(NC(=S)NC(=O)c2ccc(Br)o2)c1` reads “inactive”; that for `CCOCCCNC(=O)C(NC(=O)CNC(=O)c1ccccc1)c1ccc(OC)cc1` (stereo not given), “inactive”. As for `CC[C@]12c3[nH]c4cc(CCC(=O)N(C)C)ccc4c3CCN1C(=O)[C@@H](CC(=O)NCCCn1ccnc1)C[C@@H]2C(=O)N1CCN(C(=O)C2CC2)CC1`, the Potency result was “inactive”.

In the case of `COc1ccc(CNC2CCCCC2)cc1`, the Potency result is “inactive”. The result for `CCOC(=O)C1CCN(c2c(Nc3cc(C)cc(C)c3)c(=O)c2=O)CC1` reads 14.6 µM (active); that for `Cc1ccc2nc(-c3cccc(Br)c3)cc(C(=O)Nn3cnnc3)c2c1`, “inactive”; that for `Cc1ccc(N2CC(C(=O)Nc3cc(Cl)ccc3-n3cncn3)CC2=O)cc1` (stereo not given), “inactive”. The result for `COCCCNc1nc2c(-c3cccc(C)c3)nnn2c2ccc(Cl)cc12` reads 11.6 µM (active); that for `O=C(c1ccc(Cl)nc1)N1CCN(S(=O)(=O)c2ccc3c(c2)OCCO3)CC1`, “inactive”; that for `CC(=O)C1=C(O)C(=O)N(c2ccc(Br)cc2)C1c1ccc([N+](=O)[O-])cc1` (stereo not given), “inactive”. The result for `COc1ccccc1OCCOc1ccc(/C=N/n2cnnc2)cc1` reads “inactive”.

Values taken from PubChem BioAssay AID686979 (National Center for Advancing Translational Sciences (NCATS), 2013).
